Screening results from PubChem.
This is a sample that favours compounds with a hit; in the whole collection about 2.1% have one here.
Gli-Sufu block – antagonists of Gli-Sufu signaling; Sufu-KO-LIGHT fibroblasts, Gli luciferase reporter luminescence; inhibition, % at 5 µM; 340,000 tested, 0.74% active; AID 588413;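 active = inhibition above about 55%, limit read from the data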
aDG glyco up – alpha-DG glycosylation activation | 360,000 tested, 0.22% active | activation, % at 10 µM | Pro5-aDG cells, alpha-DG glycosylation AlphaScreen (IIH6); 0% Pro5, 100% B10-LARGE cell signal;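 active = activation of at least 8% versus controls, or a plate z-score of at least 8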;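 note: Pro5 are CHO cells carrying HIG-tagged alpha-DG that lacks glycosylation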
COUP-TFII inh – blocks human COUP-TFII nuclear receptor; inhibition, % at 8.6 µM; 370,000 tested, 0.7% active; HEK293T NGFI-A luciferase reporter, luminescence; P24468; AID 686940;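 active = inhibition above a per-plate cutoff, mean inhibition of test wells between control levels plus 3 SD, cut at about 38% in these data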;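 note: cells cotransfected with COUP-TFII expression vector driving the NGFI-A reporter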
Target sequence (P24468 whole entry, looked up): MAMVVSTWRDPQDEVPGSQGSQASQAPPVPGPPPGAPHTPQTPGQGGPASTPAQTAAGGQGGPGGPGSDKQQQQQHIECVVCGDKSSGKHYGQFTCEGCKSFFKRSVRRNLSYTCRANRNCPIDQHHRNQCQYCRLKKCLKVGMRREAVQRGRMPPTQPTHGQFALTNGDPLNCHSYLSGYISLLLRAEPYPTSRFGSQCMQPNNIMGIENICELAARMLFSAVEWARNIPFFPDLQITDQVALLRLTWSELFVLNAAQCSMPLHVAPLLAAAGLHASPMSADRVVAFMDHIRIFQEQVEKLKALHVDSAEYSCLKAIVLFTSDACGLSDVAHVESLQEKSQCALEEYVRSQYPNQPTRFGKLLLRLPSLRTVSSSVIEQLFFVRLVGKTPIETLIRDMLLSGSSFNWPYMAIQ
GalR3 antagonist – antagonists of human GalR3. O60755. HEK293 GalR3-CNG cAMP membrane potential fluorescence; galR3 body fused to GalR1 C-terminus. inhibition, % at 3 µM. 360,000 tested, 0.44% active;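 active = inhibition above the screen-wide average plus 3 SD, cut at about 13% in these data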;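 note: forskolin and galanin both at EC90 stimulate the cells; cAMP rise reported by CNG channel membrane potential dye signal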
Target sequence (O60755 1-299 limits assumed): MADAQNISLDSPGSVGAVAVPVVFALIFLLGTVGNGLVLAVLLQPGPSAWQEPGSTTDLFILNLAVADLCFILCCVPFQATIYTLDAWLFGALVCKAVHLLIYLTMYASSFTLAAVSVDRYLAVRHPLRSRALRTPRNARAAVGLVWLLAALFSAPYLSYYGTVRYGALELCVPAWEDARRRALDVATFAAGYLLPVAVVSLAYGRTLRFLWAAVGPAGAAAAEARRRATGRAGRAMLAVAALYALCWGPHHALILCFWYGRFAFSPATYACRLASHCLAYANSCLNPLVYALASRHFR
Env fusion inh – blocks HIV Env-driven cell-cell fusion. HeLa-JRFL Env/CEM21 cell fusion, luciferase. 360,000 tested, 1.1% active. inhibition, % at 12.3 µM. AID 651610;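 active = mean replicate inhibition score of at least 50 and every replicate individually at or above 50; inconclusive = only one of the two criteria met; inactive = mean below 50 and not all replicates reaching 50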
Gli-Sufu confirm – Gli-SUFU antagonism confirmation, single concentration; shares compounds with Gli-Sufu block; Sufu-KO-LIGHT cells, Gli luciferase reporter, luminescence; inhibition, % at 5 µM; 2,500 tested, 40% active;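 active = mean inhibition at 5 µM reaching about 45%, limit read from the data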
SufuKO cytotox – cytotoxic in Gli-SUFU antagonist counter-screen | shares compounds with Gli-Sufu block | Sufu-KO-LIGHT cells cytotoxicity, ATP luminescence | cytotoxicity, % at 5 µM | 2,500 tested, 32% active;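 active = mean cytotoxicity at 5 µM above about 25%, limit read from the data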;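 note: cells exposed to compound overnight for roughly 16 to 18 hours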
Wnt3a cs – inhibits Wnt3a reporter, counter-screen for Gli-SUFU antagonists; 2,500 tested, 20% active; AID 651995; Wnt-LIGHT cells, Wnt3a-driven luciferase reporter, luminescence; inhibition, % at 6.25 µM; shares compounds with Gli-Sufu block;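 active = mean inhibition above about 25%, limit read from the data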
GalR3 antag conf – confirmation of human galanin receptor 3 antagonists | shares compounds with GalR3 antagonist | HEK293 GalR3 CNG cAMP biosensor, membrane potential fluorescence; galR3 fused to GalR1 carboxy tail; challenged with forskolin and galanin at EC90 | inhibition, % at 3 µM | 1,600 tested, 59% active | AID 652245;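 active = inhibition above the primary screen's cutoff, the mean inhibition of all screened compounds plus 3 SD, cut at about 13% in these data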
HEK-CNG parental – parental cell agonism counter-screen for GalR3 antagonists | shares compounds with GalR3 antagonist | HEK293-CNG parental cells, cAMP membrane potential fluorescence; normalised: DMSO wells 0%, forskolin wells 100% | activation, % at 3 µM | 1,600 tested, 10% active; in the data active = activation above about 1.3%
VP16 Luc counter – inhibits VP16 reporter, flagging COUP-TFII antagonist hits; shares compounds with COUP-TFII inh; HEK293 Gal4-VP16 luciferase reporter, luminescence; inhibition, % at 8.5 µM; 2,500 tested, 25% active; in the data active = inhibition above about 13%
NR2F2 inh conf – confirmation of human COUP-TFII (NR2F2) inhibitors | shares compounds with COUP-TFII inh | HEK293 NGFI-A luciferase reporter, luminescence | inhibition, % at 8.5 µM | 2,500 tested, 45% active | AID 687008;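 active = mean inhibition over three repeats above a set limit taken from the earlier primary screen, cut at about 38% in these data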
Of the large screens only hits and unclear results are named; the others gave an inactive call (follow-up assays come after a bar, where shown).

CC(=O)Nc1ccc(NS(=O)(=O)c2ccc(-c3cnc(C4CC4)o3)cc2)cc1	none
COc1ccc(CC(=O)Nc2ccncc2Cl)cc1	Gli-Sufu block 66, COUP-TFII inh 51, GalR3 antagonist 63 | Gli-Sufu confirm 54 | SufuKO cytotox 26 | Wnt3a cs 31 | GalR3 antag conf 49 | HEK-CNG parental inactive | VP16 Luc counter inactive | NR2F2 inh conf inactive
Cc1ccc(-n2nnnc2SCC(=O)Nc2cccnc2Cl)cc1	none | Gli-Sufu confirm inactive | SufuKO cytotox inactive | Wnt3a cs inactive
COc1ccc(NC(=O)Nc2ccc3c(c2)C(=O)N([C@@H](C)CO)C[C@H](C)[C@H](CN(C)S(=O)(=O)c2cn(C)cn2)OCCCC[C@@H](C)O3)cc1	none (no result: Gli-Sufu block, aDG glyco up, COUP-TFII inh, GalR3 antagonist)
COc1ccc([C@H]2CC(=O)C=C(c3ccnc4ccc(Cl)cc34)C2)cc1	Gli-Sufu block 74.2, COUP-TFII inh 68.9 | Gli-Sufu confirm 68.3 | SufuKO cytotox inactive | Wnt3a cs 38.0 | VP16 Luc counter inactive | NR2F2 inh conf 64.9
CN1/C(=C/c2cccc[n+]2C)Sc2ccccc21	Gli-Sufu block 69, COUP-TFII inh 53 | Gli-Sufu confirm 86 | SufuKO cytotox 38 | Wnt3a cs 36 | VP16 Luc counter inactive | NR2F2 inh conf 48
CSC1SCC2C(=O)N(C)C(C(C)C)C(=O)OCC(NC(=O)c3cnc4ccccc4n3)C(=O)NC(C)C(=O)N(C)C1C(=O)N(C)C(C(C)C)C(=O)OCC(NC(=O)c1cnc3ccccc3n1)C(=O)NC(C)C(=O)N2C (configuration not stated)	Gli-Sufu block 80, COUP-TFII inh 51, Env fusion inh 84 | Gli-Sufu confirm 85 | SufuKO cytotox 73 | Wnt3a cs 102 | VP16 Luc counter 29 | NR2F2 inh conf 38
Cc1nn(C(C)C)c(C)c1CN1CCCC(C(=O)c2cccc(OC(C)C)c2)C1 (configuration not stated)	Gli-Sufu block 59, COUP-TFII inh 37 | Gli-Sufu confirm inactive | SufuKO cytotox inactive | Wnt3a cs inactive | VP16 Luc counter inactive | NR2F2 inh conf inactive
O=C(Cc1ccc(Cl)cc1Cl)Nc1ccncc1Cl	Gli-Sufu block 73, COUP-TFII inh 40, GalR3 antagonist 45 (no result: Env fusion inh) | Gli-Sufu confirm 49 | SufuKO cytotox inactive | Wnt3a cs 32 | GalR3 antag conf 67 | HEK-CNG parental inactive | VP16 Luc counter inactive | NR2F2 inh conf 42
Cc1noc(C)c1NC(=O)N(C)C[C@H]1OCCCC[C@@H](C)Oc2ccc(NS(=O)(=O)c3cn(C)cn3)cc2C(=O)N([C@@H](C)CO)C[C@H]1C	none (no result: Gli-Sufu block, aDG glyco up, COUP-TFII inh, GalR3 antagonist)
COc1ccc(Cn2c(-c3ccc(C)cc3)c[n+]3ccccc23)cc1	Gli-Sufu block 85, COUP-TFII inh 52 | Gli-Sufu confirm 86 | SufuKO cytotox 29 | Wnt3a cs 36 | VP16 Luc counter inactive | NR2F2 inh conf 40
CCC(=O)N[C@@H]1CC[C@H](CC(=O)NCC2CCCCC2)O[C@H]1CO	none (no result: Gli-Sufu block, aDG glyco up, COUP-TFII inh, GalR3 antagonist)
Cc1ccc(S(=O)(=O)NCc2ccncc2)c(C)c1C	Gli-Sufu block 75.8, aDG glyco up 7.2, COUP-TFII inh 68.4, GalR3 antagonist 85.9, Env fusion inh 55.1 | Gli-Sufu confirm 73.8 | SufuKO cytotox 27.5 | Wnt3a cs 37.5 | GalR3 antag conf 110.6 | HEK-CNG parental inactive | VP16 Luc counter inactive | NR2F2 inh conf 56.8
Cc1cc(NC2CCCCC2)nc(NCc2ccccc2)n1	Gli-Sufu block 79.5, COUP-TFII inh 52.4, Env fusion inh 53.7 | Gli-Sufu confirm 57.8 | SufuKO cytotox 33.5 | Wnt3a cs inactive | VP16 Luc counter inactive | NR2F2 inh conf inactive
S=C(NCCCN1CCOCC1)N1CCN(c2nc(-c3ccc(Cl)cc3)cs2)CC1	COUP-TFII inh 57.9, GalR3 antagonist 20.1, Env fusion inh 75.5 | Gli-Sufu confirm inactive | SufuKO cytotox inactive | Wnt3a cs inactive | GalR3 antag conf inactive | HEK-CNG parental inactive | VP16 Luc counter inactive | NR2F2 inh conf inactive
Cc1ccc(S(=O)(=O)N(C)C)cc1NC(=S)NC(C)CCCC(C)C (configuration not stated)	none (no result: Env fusion inh)
Cn1cnc([N+](=O)[O-])c1Sc1nc2ccccc2[nH]1	none
O=C(CCNC(=O)N1CC(=O)Nc2ccccc21)NCCc1cccc(F)c1	none | Gli-Sufu confirm inactive | SufuKO cytotox inactive | Wnt3a cs inactive
COc1ccc2c(c1)N(C)/C(=C/c1cccc[n+]1C)S2	Gli-Sufu block 80, COUP-TFII inh 56 | Gli-Sufu confirm 84 | SufuKO cytotox 36 | Wnt3a cs 29 | VP16 Luc counter inactive | NR2F2 inh conf inactive
COc1ccc(NS(=O)(=O)c2ccc(-c3coc(C)n3)cc2)cc1OC	Gli-Sufu block 73, COUP-TFII inh 52, GalR3 antagonist 85 | Gli-Sufu confirm 73 | SufuKO cytotox 28 | Wnt3a cs 51 | GalR3 antag conf 100 | HEK-CNG parental inactive | VP16 Luc counter inactive | NR2F2 inh conf 59
C[C@H]1CN([C@@H](C)CO)C(=O)c2cc(C#Cc3ccncc3)cnc2O[C@H]1CN(C)C(=O)c1ccccc1F	none (no result: Gli-Sufu block, aDG glyco up, COUP-TFII inh, GalR3 antagonist)
CN(Cc1nccs1)C(=O)c1cc(COc2cccc3cnccc23)on1	Gli-Sufu block 58.0, COUP-TFII inh 54.4 | Gli-Sufu confirm inactive | SufuKO cytotox inactive | Wnt3a cs inactive | VP16 Luc counter inactive | NR2F2 inh conf 46.6
COc1ccc(NS(=O)(=O)c2ccc3c(c2)N(C(C)=O)CC(C)S3)c(OC)c1 (configuration not stated)	none | Gli-Sufu confirm inactive | SufuKO cytotox inactive | Wnt3a cs inactive
COc1ccccc1N/C=C/c1onc(C)c1[N+](=O)[O-]	none
C[C@H]1CN([C@@H](C)CO)C(=O)Cc2cc(NC(=O)Nc3ccc(C(F)(F)F)cc3)ccc2O[C@H]1CN(C)S(=O)(=O)c1ccc(F)cc1	none (no result: Gli-Sufu block, aDG glyco up, COUP-TFII inh, GalR3 antagonist)
COc1ccc(S(=O)(=O)Nc2cccc3c2O[C@H](CN(C)Cc2ccc(-c4ccccc4)cc2)[C@H](C)CN([C@H](C)CO)C3=O)cc1	none (no result: Gli-Sufu block, aDG glyco up, COUP-TFII inh, GalR3 antagonist)
COc1ccc(CC2(CO)CCN(CC3=Cc4cc(Cl)ccc4OC3)CC2)cc1	Gli-Sufu block 57.4, aDG glyco up 13.0, COUP-TFII inh 63.7, GalR3 antagonist 69.6 | Gli-Sufu confirm 59.7 | SufuKO cytotox inactive | Wnt3a cs inactive | GalR3 antag conf 75.7 | HEK-CNG parental 2.2 | VP16 Luc counter inactive | NR2F2 inh conf 45.4
